# Test results published in the supplement of paper PMC7801607.
# Assays:
# CHO = experiment: % viability of CHO cells (MTT); higher = less toxic; details: 48 h
# Summary of the method: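 Viability was given as a percentage of untreated cells and measured colorimetrically by the tetrazolium (MTT) assay. Before this, CHO cells at 10^6 cells/well in 200 µL attached overnight, then received fresh medium containing compound at 2 or 20 µM for 48 h.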
# HepG2-A16-CD81 = experiment: % inhibition of HepG2 viability (CellTiter-Glo); higher = more toxic; details: 5 µM
# [1] = test system: Plasmodium falciparum NF54 stage IV/V gametocytes; experiment: % inhibition of gametocyte viability (PrestoBlue); higher = more inhibition; details: 48 h
# Summary of the method: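 Values are percent inhibition of gametocyte viability, normalised to vehicle and kill controls in a single run. Stage IV/V NF54 gametocytes (2% gametocytaemia, 5% haematocrit, 100 µL/well) were held with compound at 1 or 5 µM for 48 h at 37 °C, stationary and hypoxic. Viability was read as 612 nm fluorescence on 70 µL of supernatant after a 2 h incubation with 10 µL PrestoBlue.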
# [2] = test system: Plasmodium falciparum NF54 asexual blood stage; experiment: % inhibition of asexual blood stage proliferation (pLDH); higher = more inhibition; details: 72 h
# Summary of the method: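 Using 96-well plates, the screen was run twice on separate occasions with Plasmodium falciparum NF54 ring-stage cultures at 1% haematocrit and 2% parasitaemia. Each culture was exposed to compound at 2 or 20 µM for 72 h at 37 °C under a gas mix of 4% CO2, 3% O2 and 93% N2. After incubation, the parasite lactate dehydrogenase assay was read colorimetrically at 620 nm. From this readout, percent inhibition of asexual proliferation was derived against control wells.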
# [3] = test system: Plasmodium falciparum NF54 stage IV/V gametocytes; experiment: % inhibition of gametocyte viability (ATP bioluminescence); higher = more inhibition; details: 24 h
# Summary of the method: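 Viability of stage IV/V NF54 gametocytes is given as percent inhibition, normalised to control wells in a single run. Gametocytes enriched on density gradients were seeded at 30,000 per well in 96-well plates with compound at 1 or 5 µM and held at 37 °C for 24 h. ATP was then read with the Promega BacTiter Glo bioluminescence system.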
# [4] = test system: Plasmodium falciparum NF54 stage IV/V gametocytes; experiment: % inhibition of gametocyte viability (luciferase reporter); higher = more inhibition; details: 48 h
# Summary of the method: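 Percent inhibition came from luminescence and was normalised to controls in a single run. Gametocytes (stage IV/V, NF54-Pfs16-GFP-Luc line, 2% gametocytaemia, 2% haematocrit) were treated with compound at 1 or 5 µM and incubated for 48 h at 37 °C without agitation under hypoxia. Readings used 30 µL lysate with 30 µL Promega luciferin substrate on a GloMax-Multi+ reader, integrating for 10 s.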
# [5] = test system: Plasmodium berghei ANKA liver stage in HepG2-A16-CD81; experiment: % inhibition of liver stage parasite viability (luciferase); higher = more inhibition; details: 5 µM; 48 h
# Protocol: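 Single-concentration screen of the MMV Pandemic Response Box. P. falciparum NF54 asexual blood stages: pLDH assay, 72 h at 37 °C, 2 and 20 µM, n=2. Stage IV/V gametocytes (NF54): luciferase reporter (NF54-Pfs16-GFP-Luc, 48 h), ATP bioluminescence (24 h) and PrestoBlue (48 h) at 1 and 5 µM, n=1. P. berghei liver stage (luciferase in HepG2-A16-CD81, 48 h post infection) at 5 µM, n=4. All normalised to DMSO and kill controls as % inhibition.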
# 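Wherever % inhibition of HepG2 viability (CellTiter-Glo) is given: HepG2-A16-CD81 hepatoma cells plated as in the liver-stage assay but without sporozoites, with DMSO wells as negative and 25 µM puromycin as positive control.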
Compound,% viability of CHO cells (CHO; 2 µM) [%],% viability of CHO cells (CHO; 20 µM) [%],% inhibition of HepG2 viability (HepG2-A16-CD81) [%],% inhibition of gametocyte viability ([1]; 1 µM) [%],% inhibition of gametocyte viability ([1]; 5 µM) [%],% inhibition of asexual blood stage proliferation ([2]; 2 µM) [%],% inhibition of asexual blood stage proliferation ([2]; 20 µM) [%],% inhibition of gametocyte viability ([3]; 1 µM) [%],% inhibition of gametocyte viability ([3]; 5 µM) [%],% inhibition of gametocyte viability ([4]; 1 µM) [%],% inhibition of gametocyte viability ([4]; 5 µM) [%],% inhibition of liver stage parasite viability [5] [%]
NC(=O)c1c(N)sc2c1CCCCC2,87,32,6.02,< 0,8.3,4.8,-4.48,< 0,< 0,0.638,1.6,-7.51
Cc1[nH]c2ccccc2c1CC(=O)N[C@@H](Cc1ccccc1)C(=O)N(C)c1ccccc1,80.4,56,4.27,25.2,23.6,-9.75,76.5,6.25,< 0,1.82,1.07,8.84
CC(=O)N1CCN(c2ccc(OCC3COC(Cn4ccnc4)(c4ccc(Cl)cc4Cl)O3)cc2)CC1 (stereo not given),105,60.1,0.653,6.22,< 0,2.92,64.4,< 0,< 0,< 0,< 0,16.4
NC(=O)[C@@H]1CC[C@@H]2CN1C(=O)N2OS(=O)(=O)O,82.9,117,4.71,< 0,< 0,30.8,16.5,1.17,< 0,< 0,1.87,12.2
Oc1cc(-c2cccc3ccccc23)[nH]n1,109,68.8,2.56,4.17,26.7,3.8,-4.8,< 0,< 0,< 0,< 0,45.4
CC(N)C12CC3CC(CC(C3)C1)C2 (stereo not given),115,102,-6.21,4.36,25,15.8,20.4,7.67,2.98,< 0,3.24,-6
O=C1CCC(N2C(=O)c3ccccc3C2=O)C(=O)N1 (stereo not given),129,120,-2.75,< 0,< 0,30.6,69.3,< 0,< 0,0.963,6.01,25.6
CN(Cc1ccc(C(C)(C)C)cc1)Cc1cccc2ccccc12,92.4,110,2.12,7.34,8.91,-5.03,71.1,< 0,< 0,< 0,< 0,10.2
CC[C@@H](CO)NCCN[C@@H](CC)CO,85,50.4,-1.81,< 0,25,42.9,37.6,0.155,0.768,< 0,< 0,32.9
O=C(Nc1cccc(C2=NCCN2)c1)c1ccc(-c2ccc(C(=O)Nc3cccc(C4=NCCN4)c3)cc2)cc1,90.2,96.3,14.5,31.3,62.4,54,41.2,7.89,38,< 0,59.1,15.4
